Source: PubChem BioAssay
This is a sample that favours compounds with a hit; in the whole collection about 6.6% have one here.
BoNT F protease: BoNT F light chain protease inhibition; Multiplex microsphere protease cleavage assay, flow cytometry; 360,000 tested, 0.22% active; inhibition, % at 10 µM; in the data active = inhibition above about 35%, passing the limit was not always enough; inconclusive = no clear call, values can overlap the other calls; also: plate controls were buffer without enzyme for full effect and enzyme alone for no effect
Autofluor counter: compound fluorescence in toxin protease inhibitor counterscreen | compound autofluorescence counterscreen, microsphere flow cytometry; active compounds read high | fluorescence intensity (test concentration not listed) | 360,000 tested, 3.1% active; in the data active = fluorescence intensity above about 16000; inconclusive = no clear call, values can overlap the other calls
Anthrax LF inh2: blocks Bacillus anthracis lethal factor protease; 360,000 tested, 0.12% active; P15917; inhibition, % at 10 µM; AID 588501; multiplex microsphere protease cleavage assay, LF; also: plate controls were buffer without enzyme for full effect and enzyme alone for no effect
GDH-TPI counter: GDH-TPI coupled enzyme inhibition counter-screen; GDH-TPI coupled enzyme counterscreen, NADH absorbance; inhibition, % at 4.8 µM; 360,000 tested, 1.2% active; AID 588335; in the data active = inhibition above about 30%;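 also: 0% = DMSO wells and 100% = wells lacking the enzyme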
BoNT-A LC inh2: blocks Botulinum neurotoxin A light chain protease; 360,000 tested, 0.17% active; inhibition, % at 10 µM; multiplex microsphere protease substrate cleavage, flow cytometry; also: plate controls were buffer without enzyme for full effect and enzyme alone for no effect
FBA Mtb inh: Mtb fructose-bisphosphate aldolase inhibition; P9WQA3; purified M. tuberculosis FBA, fluorescence read-out; inhibition, % at 1 µM; 360,000 tested, 2.3% active; AID 588726; in the data active = inhibition above about 27%;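 also: 0% = vehicle and 100% = reference inhibitor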
Target sequence (P9WQA3 whole entry, looked up): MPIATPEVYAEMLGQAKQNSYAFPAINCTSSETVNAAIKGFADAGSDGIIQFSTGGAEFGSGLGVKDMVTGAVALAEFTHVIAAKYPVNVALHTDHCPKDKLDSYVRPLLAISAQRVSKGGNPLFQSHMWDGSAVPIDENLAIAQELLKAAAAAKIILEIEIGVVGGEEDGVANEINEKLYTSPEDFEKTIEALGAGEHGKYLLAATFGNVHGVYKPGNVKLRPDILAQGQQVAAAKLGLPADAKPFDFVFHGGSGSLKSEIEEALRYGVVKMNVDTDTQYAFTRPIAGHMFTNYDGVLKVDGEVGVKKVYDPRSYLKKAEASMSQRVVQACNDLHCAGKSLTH
Active calls of the source: *. Rule as the data show it, unless noted: active = inhibition above about 30%; inconclusive = no clear call, values can overlap the other calls; inactive = below that.

Results for COC(=O)c1ccccc1NC(=O)c1cc(-c2cccs2)on1 ?
BoNT F protease: 1.9; Autofluor counter: 20518*; Anthrax LF inh2: -1.1; GDH-TPI counter: 0.0; BoNT-A LC inh2: 0.7; FBA Mtb inh: 0.2

How did COc1ccc(/C=C/C(=O)NC(=S)Nc2ccc(C(=O)O)cc2)cc1 do in these assays?
BoNT F protease: -1.2; Autofluor counter: 10214; Anthrax LF inh2: -3.1; GDH-TPI counter: 50.0*; BoNT-A LC inh2: -0.5; FBA Mtb inh: -0.6

Results for O=C(NCCc1ccccc1)C(NS(=O)(=O)c1cccc2nsnc12)c1ccccc1 (stereo not drawn) ?
BoNT F protease: -0.4; Autofluor counter: 1956; Anthrax LF inh2: 0.4; GDH-TPI counter: 13.0; BoNT-A LC inh2: 0.9; FBA Mtb inh: -0.5

Results for COC(=O)Nc1ccc(S(=O)(=O)N2CCCCCC2)cc1 ?
BoNT F protease: -0.9; Autofluor counter: 11195; Anthrax LF inh2: -5.5; GDH-TPI counter: -2.4; BoNT-A LC inh2: -0.7; FBA Mtb inh: 0.9

What do the screens show for `Cc1ccc2[nH]c(=O)c(C(c3nnnn3CC3CCCO3)N3CCOCC3)cc2c1` (stereo not drawn)?
BoNT F protease: 4.6; Autofluor counter: inconclusive; Anthrax LF inh2: -1.4; GDH-TPI counter: 15.1; BoNT-A LC inh2: 0.6; FBA Mtb inh: 4.2

How did c1ccc2nc3c(nc2c1)OCC1CCCCN31 (stereo not drawn) do in these assays?
BoNT F protease: 0.8; Autofluor counter: 3702; Anthrax LF inh2: -3.1; GDH-TPI counter: 17.9; BoNT-A LC inh2: 2.8; FBA Mtb inh: 149.5*

How did CS(=O)(=O)N(CC(=O)Nc1ccc2c(c1)OCCO2)Cc1ccccc1 do in these assays?
BoNT F protease: 0.3; Autofluor counter: 21816*; Anthrax LF inh2: -0.1; GDH-TPI counter: -3.7; BoNT-A LC inh2: 1.5; FBA Mtb inh: -2.5

What do the screens show for `CCCc1[nH]nc2c1C1(C(=O)N(Cc3ccccc3)c3ccccc31)C(C(=O)OC)=C(N)O2` (stereo not drawn)?
BoNT F protease: 8.8; Autofluor counter: 17223*; Anthrax LF inh2: -15.2; GDH-TPI counter: -14.1; BoNT-A LC inh2: 7.8; FBA Mtb inh: 2.5

What do the screens show for `COc1cc(Br)cc(CN2CCN(C)CC2)c1O`?
BoNT F protease: 5.7; Autofluor counter: 22111*; Anthrax LF inh2: 0.3; GDH-TPI counter: 1.4; BoNT-A LC inh2: inconclusive; FBA Mtb inh: 0.3

How did NC(=O)c1cc(S(=O)(=O)NC2CCCCC2)co1 do in these assays?
BoNT F protease: -2.6; Autofluor counter: 22647*; Anthrax LF inh2: -2.2; GDH-TPI counter: 8.9; BoNT-A LC inh2: inconclusive; FBA Mtb inh: -0.7

What do the screens show for `CC(C)CCNc1nc(N)c([N+](=O)[O-])c(NCCO)n1`?
BoNT F protease: inconclusive; Autofluor counter: 3469; Anthrax LF inh2: -13.5; GDH-TPI counter: 49.7*; BoNT-A LC inh2: -3.0; FBA Mtb inh: 3.2

What do the screens show for `Cc1ccc(/C=N/NC(=O)c2c[nH]c3ccccc23)s1`?
BoNT F protease: 0.6; Autofluor counter: 2752; Anthrax LF inh2: -0.6; GDH-TPI counter: 48.9*; BoNT-A LC inh2: 0.9; FBA Mtb inh: -0.7

How did N#Cc1c(-c2ccccc2)cc2nc3ccccc3n2c1N do in these assays?
BoNT F protease: -0.9; Autofluor counter: 2065; Anthrax LF inh2: -2.1; GDH-TPI counter: 22.8; BoNT-A LC inh2: 0.0; FBA Mtb inh: 147.4*

Results for Cc1ccccc1OCC(=O)OCC(=O)NC1CC1 ?
BoNT F protease: 3.0; Autofluor counter: 2824; Anthrax LF inh2: 0.3; GDH-TPI counter: -1.0; BoNT-A LC inh2: 0.2; FBA Mtb inh: -1.1

Results for Cn1c(COc2ccc(F)cc2)nnc1SCC(=O)NC1CC1 ?
BoNT F protease: -0.4; Autofluor counter: 5187; Anthrax LF inh2: 0.1; GDH-TPI counter: 3.1; BoNT-A LC inh2: -2.6; FBA Mtb inh: -0.3

What do the screens show for `c1ccc2[nH]c(NCCCN3CCOCC3)nc2c1`?
BoNT F protease: -6.1; Autofluor counter: 24547*; Anthrax LF inh2: -4.6; GDH-TPI counter: -6.1; BoNT-A LC inh2: inconclusive; FBA Mtb inh: 3.9

How did C=CCN1C(=O)NC(=O)/C(=C/c2c(CCN(C)C(=O)c3ccccc3)cc3c(c2OC)OCO3)C1=O do in these assays?
BoNT F protease: -9.8; Autofluor counter: 5238; Anthrax LF inh2: -7.9; GDH-TPI counter: -5.9; BoNT-A LC inh2: 0.6; FBA Mtb inh: -1.4

How did CCOc1ccc(C(C)=O)cc1Cn1c(=O)oc2ccccc21 do in these assays?
BoNT F protease: -15.4; Autofluor counter: 4023; Anthrax LF inh2: 7.8; GDH-TPI counter: -4.1; BoNT-A LC inh2: -1.4; FBA Mtb inh: 1.9

What do the screens show for `Nc1ccc(C(=O)N/N=C/c2cn(Cc3cccc(F)c3)c3ccccc23)cc1`?
BoNT F protease: 1.5; Autofluor counter: 5808; Anthrax LF inh2: -0.6; GDH-TPI counter: 32.4*; BoNT-A LC inh2: -0.8; FBA Mtb inh: 1.6

Results for CCOC(=O)Nc1ccc2c(COC(=O)CNS(=O)(=O)c3cccc(Br)c3)cc(=O)oc2c1 ?
BoNT F protease: -5.6; Autofluor counter: 2470; Anthrax LF inh2: -1.0; GDH-TPI counter: 9.5; BoNT-A LC inh2: 0.1; FBA Mtb inh: 155.5*

What do the screens show for `c1ccc(-c2cc(-c3ccccc3)n3ncnc3n2)cc1`?
BoNT F protease: -7.1; Autofluor counter: 4770; Anthrax LF inh2: -5.6; GDH-TPI counter: 3.8; BoNT-A LC inh2: -1.5; FBA Mtb inh: 23.2

What do the screens show for `O=C(c1ccc(Cn2c(=S)[nH]c3ccccc3c2=O)cc1)N1CCN(c2ccccn2)CC1`?
BoNT F protease: -11.3; Autofluor counter: 4232; Anthrax LF inh2: -4.3; GDH-TPI counter: 0.6; BoNT-A LC inh2: -1.4; FBA Mtb inh: 2.0

How did CCN(c1ccc(C)cc1)S(=O)(=O)c1nnc(NC(=O)c2ccco2)s1 do in these assays?
BoNT F protease: 1.6; Autofluor counter: 6308; Anthrax LF inh2: -0.5; GDH-TPI counter: 40.9*; BoNT-A LC inh2: -0.7; FBA Mtb inh: 4.6

How did O=S(=O)(c1ccc(N2CCCC2)cc1)C(F)(F)F do in these assays?
BoNT F protease: 1.4; Autofluor counter: 16476*; Anthrax LF inh2: -1.4; GDH-TPI counter: 5.0; BoNT-A LC inh2: 0.7; FBA Mtb inh: -0.7

How did CCN(CC)S(=O)(=O)c1cccc(C(=O)NCC2CCCO2)c1 (stereo not drawn) do in these assays?
BoNT F protease: -6.1; Autofluor counter: 5861; Anthrax LF inh2: 2.2; GDH-TPI counter: -2.5; BoNT-A LC inh2: 0.5; FBA Mtb inh: 0.6

What do the screens show for `CNS(=O)(=O)c1ccc(NC(=O)Nc2cccc(F)c2)cc1`?
BoNT F protease: 4.6; Autofluor counter: 1962; Anthrax LF inh2: -1.0; GDH-TPI counter: 0.3; BoNT-A LC inh2: 0.1; FBA Mtb inh: -0.1

Results for Nc1nc(Nc2cccc(F)c2)nc(N2CCOCC2)c1[N+](=O)[O-] ?
BoNT F protease: inconclusive; Autofluor counter: 6120; Anthrax LF inh2: 11.2; GDH-TPI counter: 36.5*; BoNT-A LC inh2: -13.3; FBA Mtb inh: -1.5

How did COc1cc(C=Cc2nnc3c4ccccc4cnn23)cc(OC)c1OC do in these assays?
BoNT F protease: -2.0; Autofluor counter: 2949; Anthrax LF inh2: -7.2; GDH-TPI counter: 54.7*; BoNT-A LC inh2: -0.7; FBA Mtb inh: -0.5

How did CCN1C(=O)C2(C(C#N)=C(N)Oc3n[nH]c(-c4ccccc4)c32)c2ccccc21 (stereo not drawn) do in these assays?
BoNT F protease: -0.5; Autofluor counter: 16247*; Anthrax LF inh2: -1.2; GDH-TPI counter: 2.9; BoNT-A LC inh2: 0.1; FBA Mtb inh: 1.9
